Results from PubChem BioAssay (Tox21).
Records with an inconclusive call do not appear. Entries that show only a call come without a potency. The source made the active and inactive calls. Calls come from the whole dose curve; as a rule, active = well fitted inhibition curve with a large enough effect in the repeat runs; inconclusive = weak or mixed curves; inactive = no such curve, though single readings can be large or run the other way.

What follows are compounds tested against Cytochrome P450 2C19 (Homo sapiens) (UniProt P33261) (assay: Cytochrome P450 Family 2 Subfamily C Member 19 (CYP2C19) small molecule antagonists: luciferase reporter qHTS assay (AID 1671197; note: nearly all actives have a fitted effect of over 65% in size)). Settings: P450-Glo CYP2C19 enzyme, luciferin luminescence, 1 h; series mostly up to 52.9 µM.
In short: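 Luminescent readout of CYP2C19 activity: luciferin product detected 20 min after adding detection reagent. Before that, compound and enzyme-substrate mix preincubated 10 min at room temperature; NADPH-regenerating system started a 1 h, 37C reaction. Ketoconazole as positive control.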
Potency is the fitted concentration of half-maximal effect.

Cytochrome P450 2C19 (Homo sapiens), sequence (P33261 whole entry, looked up): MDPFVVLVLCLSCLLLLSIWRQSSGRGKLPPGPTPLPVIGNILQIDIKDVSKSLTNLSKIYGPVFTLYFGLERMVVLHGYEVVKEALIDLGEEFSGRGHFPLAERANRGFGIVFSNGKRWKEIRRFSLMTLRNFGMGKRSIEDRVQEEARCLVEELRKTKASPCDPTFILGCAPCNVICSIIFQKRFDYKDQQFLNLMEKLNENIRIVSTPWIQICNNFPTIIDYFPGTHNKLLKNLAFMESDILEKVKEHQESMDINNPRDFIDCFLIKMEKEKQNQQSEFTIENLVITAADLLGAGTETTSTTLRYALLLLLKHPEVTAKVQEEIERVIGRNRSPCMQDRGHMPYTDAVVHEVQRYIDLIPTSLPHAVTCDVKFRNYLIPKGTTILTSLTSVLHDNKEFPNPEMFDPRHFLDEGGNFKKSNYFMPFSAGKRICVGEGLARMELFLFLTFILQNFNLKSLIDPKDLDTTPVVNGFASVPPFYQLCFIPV

Structure (SMILES)	Potency
O=C(O)c1cccc(-c2noc(-c3ccccc3F)n2)c1	0.776 µM (active)
CN1CCCC(CC2c3ccccc3Sc3ccccc32)C1 (centres undefined)	7.76 µM (active)
O=C(O)CCC(=O)C(=O)O	inactive
O=C=Nc1ccc(Cl)c(Cl)c1	inactive
O=[N+]([O-])c1ccc(O/N=C/c2cc(Br)c(O)c(Br)c2)c([N+](=O)[O-])c1	79.3 µM (active)
CCCC(C(=O)OCCN(CC)CC)(c1ccccc1)c1ccccc1	21.9 µM (active)
C=C1C[C@@]23CC[C@H]4[C@@](C)(CCC[C@@]4(C)C(=O)O[C@@H]4O[C@H](CO)[C@@H](O)[C@H](O)[C@H]4O)[C@@H]2CC[C@]1(O[C@@H]1O[C@H](CO)[C@@H](O)[C@H](O[C@@H]2O[C@H](CO)[C@@H](O)[C@H](O)[C@H]2O)[C@H]1O[C@@H]1O[C@H](CO)[C@@H](O)[C@H](O)[C@H]1O)C3	inactive
CC(C)Nc1cccnc1N1CCN(C(=O)c2cc3cc(NS(C)(=O)=O)ccc3[nH]2)CC1	9.77 µM (active)
CC(CC1c2ccccc2CCc2ccccc21)CN(C)C (centres undefined)	8.71 µM (active)
COc1cc(C(=O)NCCCCCC(=O)O)cc(OC)c1OC	inactive
CC1=C(Br)C(=O)C(Br)=C/C1=C(/c1ccccc1S(=O)(=O)O)c1cc(Br)c(O)c(Br)c1C	27.2 µM (active)
N#CCCN(CCO)CCO	inactive
CC(C)(C)C(=O)C(=O)O	inactive
CC1CC(C)C(=O)C1=O (centres undefined)	inactive
CC(=O)c1cc2ccccc2s1	inactive
C/C=C/C=C/C=O	inactive
C=CCc1ccccc1OCC(O)CNC(C)C (centres undefined)	inactive
O=C(/C=C/c1ccccc1)OCCc1ccccc1	20 µM (active)
O=[N+]([O-])c1ccc(Nc2ccc(Nc3ccccc3)c(S(=O)(=O)O)c2)c([N+](=O)[O-])c1	inactive
COC(=O)c1nc(Cl)c(Cl)nc1N	inactive

Structure (SMILES)	Potency
CCCCCC#CC(=O)OC	inactive
Oc1c(I)cc(I)c2cccnc12	inactive
C[C@]1(Cn2ccnn2)[C@H](C(=O)O)N2C(=O)C[C@H]2S1(=O)=O	inactive
C=C(C)[C@@H]1CCC2=CCC[C@@H](C)[C@]2(C)C1	11.2 µM (active)
CCC(OCCCOC)OC(C)=O (centres undefined)	inactive
CCOC(=O)c1ccc(C#Cc2ccc3c(c2)C(C)(C)CCS3)nc1	inactive
O=C(Cn1ccnc1[N+](=O)[O-])NCCO	inactive
NC1[C@H]2CN(c3nc4c(cc3F)c(=O)c(C(=O)O)cn4-c3ccc(F)cc3F)C[C@@H]12 (some centres undefined)	inactive
C=COCC(C)C	inactive
NCCNCCO	inactive
Oc1ccc(Cl)c2cccnc12	inactive
C[C@@H](O)[C@H]1C(=O)N2C(C(=O)O)=C([C@H]3CCCO3)S[C@H]12	inactive
COC(=O)C1=C(C)NC(C)=C(C(=O)O[C@@H]2CCCN(Cc3ccccc3)C2)[C@@H]1c1cccc([N+](=O)[O-])c1	4.9 µM (active)
C1COC1	inactive
C[C@@H](O[C@H]1OCCN(Cc2n[nH]c(=O)[nH]2)[C@H]1c1ccc(F)cc1)c1cc(C(F)(F)F)cc(C(F)(F)F)c1	15.5 µM (active)
O=c1cc(-c2ccccc2)oc2ccc3ccccc3c12	3.56 µM (active)
CCOC(=O)c1ccc(O)c(O)c1	inactive
O=C(O)C[C@H](NC(=O)OCc1ccccc1)C(=O)O	inactive
O=c1[nH]c2ccc(Cl)cc2o1	79.6 µM (active)
